NALP1 inh: NALP1 inhibition. AID 2071. S. cerevisiae NALP1/ASC/caspase-1 growth, X-gal OD620, 72 h. inhibition, % at 10 µM. hit rate 0.61% among 280,000; in the data active means inhibition mostly above about 24%, no sharp cut-off; inactive means mostly below about 32%
TIM10 inh: TIM10 yeast growth inhibition; S. cerevisiae TIM10 strain growth, BacTiter-Glo luminescence, 24 h; inhibition, % at 10 µM; hit rate 1.4% among 330,000; AID 463195;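 active means inhibition of 40% or more at the single tested concentration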;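 further: wild-type TIM10 isogenic control strain grown at permissive 25 °C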
tim10-1 inh: inhibits growth of tim10-1 mutant yeast; S. cerevisiae tim10-1 ts strain growth, BacTiter-Glo, 24 h; inhibition, % at 20 µM; hit rate 2.2% among 330,000;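 active means inhibition of at least 40%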;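 further: mutant grown at 25 °C; 0% = DMSO wells with yeast and 100% = wells holding no yeast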
SKKanGAS inh: SKKanGAS growth inhibition; S. pyogenes SKKanGAS, kanamycin growth, BacTiter-Glo, 6 h; inhibition, % at 7.5 µM; hit rate 1.3% among 300,000; AID 1662;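 active means mean replicate score, as percent of positive control median, at least 50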;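 further: strain carries kanamycin resistance gene driven by streptokinase promoter and grows in 40 µg/ml kanamycin; loss of luminescence reflects streptokinase promoter inhibition or plain growth inhibition; 0% = median of DMSO wells and 100% = positive control at its reference dose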
tim23-1 inh: growth inhibitors of tim23-1 mutant yeast. S. cerevisiae tim23-1 growth, BacTiter-Glo luminescence, 24 h. inhibition, % at 20 µM. hit rate 1.3% among 330,000. AID 463212;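 active means growth inhibition of the mutant yeast at or above 50%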;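 further: temperature-sensitive mutant grown at 25 °C; plate controls were DMSO-treated mutant yeast for no effect and medium wells lacking yeast for full effect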
PfHsp90 yeast 2: growth inhibition of yeast expressing Plasmodium Hsp90 | AID 504621 | S. cerevisiae expressing PfHsp90, BacTiter-Glo ATP, 48 h; yeast lacking PDR1 and PDR3 efflux regulators | inhibition, % at 9.4 µM | hit rate 0.32% among 310,000;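 active means every replicate shows inhibition above about 80%, whatever the replicate mean, limit read from the data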;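 further: 0% = DMSO neutral controls and 100% = 20 µM radicicol positive controls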
* = called active by the depositor; . = no result shown. Compounds with a hit are over-represented: about 4.8% of the library has one in this group of screens.

SMILES | NALP1 inh | TIM10 inh | tim10-1 inh | SKKanGAS inh | tim23-1 inh | PfHsp90 yeast 2
CCCOC(=O)c1ccc(Oc2cn[nH]c2-c2ccc(O)cc2O)cc1 | 12.1 | 19.3 | 19.9 | 75.9* | -14.6 | 7.7
O=C(Nc1nnc(S(=O)(=O)N2CCOCC2)s1)c1ccccc1F | 3.5 | 15.9 | 2.8 | 13.5 | 22.9 | 6.4
C/C(=N\NC(=S)NCCc1ccccc1)c1ccc(C)cc1 | 19.1 | 34.8 | 37.4 | 27.1 | 23.9 | .
OCCc1c[nH]c2ccccc12 | -5.3 | -1.8 | -13.7 | -1.0 | -3.3 | 5.5
Cc1ccc(O)c(C(=O)CC(=O)c2cccc(F)c2)c1 | 0.9 | 5.9 | -2.1 | 80.5* | 17.4 | .
CCCC(=O)Oc1c(S(=O)(=O)c2ccc(C)cc2)c(C)nn1C(C)(C)C | 9.5 | 13.2 | 12.1 | -1.9 | 42.3 | 2.9
Cc1nc2ccc(NC(=O)c3ccc(Cl)c([N+](=O)[O-])c3)cc2s1 | 33.0 | 10.1 | 12.1 | 4.8 | 3.7 | -7.4
O=C(c1ccc2c(=O)n(C3CCCC3)c(=S)[nH]c2c1)N1CCc2ccccc21 | -12.6 | 25.1 | 8.3 | 25.1 | 20.7 | 109.0*
CCCCCCc1cc2cc(S(=O)(=O)c3ccc(C)cc3)c(=O)oc2cc1O | 25.0 | -11.6 | 13.7 | 16.3 | 6.7 | 6.7
CC1(NC(=O)CCc2nc3sc4c(c3c(=O)[nH]2)CCCC4)CCS(=O)(=O)C1 (stereo not drawn) | . | -8.4 | -0.5 | -1.9 | -16.8 | -3.1
O=C(CSc1nc2c(c(=O)n1-c1ccc(Br)cc1)SCC2)NCC1CCCO1 (stereo not drawn) | 4.6 | 12.8 | 27.1 | 0.5 | 25.1 | .
Cc1[nH]c2ccccc2c1/C=N/NC(=O)c1cc(-c2cccs2)[nH]n1 | 7.6 | 2.4 | 2.1 | 4.8 | 22.9 | 13.6
CC(C)c1nnc(NC(=O)c2c(O)c3cccc4c3n(c2=O)CCC4)s1 | -0.2 | 1.9 | -8.6 | 90.4* | 7.7 | 24.5
O=C(Nc1ccccc1Cl)NC1(C(=O)N2CCCCC2)CCCCC1 | 15.8 | 6.8 | 0.8 | 6.7 | 8.1 | -20.4
COc1ccc(NC(=O)c2sc3ncnc(N4CCN(c5ccccn5)CC4)c3c2C)cc1Cl | -20.0 | -40.2 | 16.5 | 37.6 | 11.3 | 103.0*
Cc1ccc(S(=O)(=O)/N=C(\N)Nc2nc(C)c3cc(C)c(C)cc3n2)cc1 | 39.6 | 25.7 | 35.3 | 9.8 | 27.6 | -17.5
CCC(C)c1ccc(C(C)NC(=S)NC2CCCCC2)cc1 (stereo not drawn) | 17.2 | 13.0 | 22.7 | 50.4* | 34.8 | -93.9
O=C(CNc1cccc(S(=O)(=O)N2CCOCC2)c1)Nc1ccc(C(F)(F)F)cc1 | . | 3.2 | 5.9 | 3.2 | 23.0 | .
O=C(CN1CCN(c2ccc(F)cc2)CC1)N1CCC(Cc2ccccc2)CC1 | 30.7* | -11.4 | -3.5 | -5.7 | -81.5 | 1.6
CC(C)CNC(=S)NNC(=O)c1csc2ccccc12 | -8.2 | 2.0 | 24.0 | 0.2 | 7.6 | .
O=C(O)CSCC(=O)N(Cc1ccccc1)c1nc(-c2ccccc2)c(-c2ccccc2)s1 | 2.8 | 11.1 | 13.4 | 94.1* | 34.4 | -14.6
CCOC(=O)c1sc(=S)n(CC)c1N | 13.7 | 2.2 | -11.0 | -4.0 | 7.3 | 19.7
O=C(CCc1ccccc1)N/N=C/c1cc(Br)ccc1O | 22.0 | 34.8 | 24.5 | -11.1 | 18.7 | -8.6
COCCNC(=O)c1cc2nc3c(c(C(F)(F)F)n2n1)CCc1ccccc1-3 | 30.3* | -11.6 | 15.4 | -11.7 | -5.1 | -18.1
CC(C)c1c(O)ccc2c1CC[C@H]1C(C)(C)CCC[C@]21C | . | . | . | . | . | 112.8*
SMILES | NALP1 inh | TIM10 inh | tim10-1 inh | SKKanGAS inh | tim23-1 inh | PfHsp90 yeast 2
c1ccc(CCNc2nc(-c3ccccn3)nc3ccccc23)cc1 | 6.7 | 19.7 | 28.1 | 113.3* | 5.9 | 29.7
CN1CCN(C(=S)Nc2ccc(Cl)c(Cl)c2)CC1 | 48.0* | -10.1 | 4.4 | 1.4 | 0.1 | 36.2
COc1ccc(-c2csc3ncnc(Cl)c23)cc1 | 7.9 | -5.1 | 35.7 | 3.6 | 18.3 | 11.8
Cc1cccc(/C=C/C(=O)c2cc(Br)ccc(=O)c2O)c1 | 20.5 | 1.0 | 1.5 | 90.4* | 0.0 | 72.3
CCOc1cc(Br)cc(/C=N/NC(=O)c2cccnc2)c1O | 5.1 | -27.5 | -2.8 | 55.5* | 43.5 | 8.2
Cc1ccc(NC(=O)C2CCN(c3cnccn3)CC2)cc1 | -0.4 | -5.6 | -10.8 | 16.0 | -3.5 | -22.7
CCC(C)[C@H](NC(=O)[C@@H]1CSC2c3ccccc3C(=O)N21)C(=O)NCC1CCCO1 (stereo partly drawn) | 4.5 | 9.6 | -2.1 | 3.0 | -1.0 | 15.3
Cc1[nH]n(C2=NCCS2)c(=O)c1N=Nc1cccc(C(F)(F)F)c1 | 3.6 | -2.0 | 22.1 | 82.7* | -8.3 | -34.5
